Results filed as inconclusive are left out. Some structures have more than one record in an assay (separate samples or runs), and their calls can disagree. Calls of active or inactive are those of the source. Unless noted, calls come from the whole dose curve; as a rule, active = well fitted curve in the direction sought with a large enough effect in the repeat runs; inconclusive = weak or mixed curves; inactive = no such curve, though single readings can be large; an effect the other way counts as inactive or inconclusive.

Experiment [1] is described as follows: qHTS assay to identify small molecule antagonists of the retinoid acid receptor (RAR) signaling pathway - cell viability counter screen (AID 1159551). Note: nearly all actives have a fitted effect of over 35% in size. The procedure, abridged: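 C3RL4 cells were seeded overnight at 37 C, then treated with compounds plus 1 uM (final) retinol for 6 h at 37 C. Viability was read as ATP by CellTiter-Glo luminescence after 30 min at room temperature.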
A general note: qHTS replaces the single test concentration by a dilution series.

Experiment [2] is described as follows: qHTS assay to identify small molecule antagonists of the retinoic acid receptor (RAR) signaling pathway (AID 1159552; note: nearly all actives have a fitted effect of over 50% in size; note: potency is the fitted concentration of half-maximal effect). The procedure, abridged:
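Antagonism of retinol-induced RARE reporter activity was measured in C3RL4 cells. Exposure to compounds and 1 uM final retinol lasted 6 hr at 37 C, with luminescence as endpoint.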

Experiment [3] is described as follows: qHTS assay to identify small molecule agonists of the retinoic acid receptor (RAR) signaling pathway (AID 1159553). The conditions noted are these: C3RL4 RARE luciferase reporter, agonist, 6 h; activation: at 73.3 µM (top of the series) unless noted. The procedure, abridged:
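C3RL4 cells carrying a RARE luciferase reporter were plated overnight at 37 C, then exposed to compounds in DMSO for 6 hr at 37 C and 5% CO2. Luminescence was read 30 min after luciferase reagent addition at room temperature.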

The nature of experiment [4]: qHTS assay to identify small molecule antagonists of the estrogen related receptor (ERR) signaling pathway from Tox21 library - cell viability counter screen (AID 1224834). Note: nearly all actives have a fitted effect of over 30% in size. The procedure, abridged:
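ERR reporter cells were plated 6 h before compound addition, then exposed to test compounds in DMSO for 17.5 h at 37 C. Viability was read as CellTiter-Fluor fluorescence after a 30-minute incubation at 37 C.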

Experiment [5] can be described thus: qHTS assay to identify small molecule antagonists of the estrogen related receptor (ERR) signaling pathway - cell viability counter screen (AID 1224818).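 Note: viability measured after 17.5 h of compound exposure.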 The gist of the method:
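ERR reporter cells plated 6 h at 37 C/5% CO2, then compounds in DMSO pin-transferred and incubated 17.5 h at 37 C. Viability read as CellTiter-Fluor fluorescence after 30 min at 37 C.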

Experiment [6] can be described thus: qHTS assay to identify small molecule antagonists of the estrogen related receptor (ERR) signaling pathway (AID 1224819;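 note: luminescence from an ERR-driven luciferase reporter measured with One-Glo reagent; nearly all actives have a fitted effect of over 50% in size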). The procedure, abridged:
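ERR reporter cells were plated at 2,000 cells/well and left 6 h at 37 C/5% CO2 before pin-tool transfer of compounds in DMSO. After 18 h at 37 C, One-Glo was added and luminescence was read 30 min later at room temperature.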

A short description of experiment [7]: qHTS assay to identify small molecule agonists of the estrogen related receptor (ERR) signaling pathway (AID 1224820). The gist of the method: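 ERR reporter cell line (from NTP), 2,000 cells/well, incubated 6 h before compound addition, then 18 h at 37 C. Luminescence measured 30 min after One-Glo reagent at room temperature.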
The subject of experiment [8] is estrogen-related receptor alpha (ERRalpha) with PGC-1alpha coactivator, human. Nature of the experiment: qHTS assay to identify small molecule antagonists of the estrogen related receptor signaling pathway with the pleiotropic PPARgamma coactivator (PGC) (AID 1224821; calls by dose curve;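 note: lower luminescence signal means antagonism of PGC/ERR signalling; nearly all actives have a fitted effect of over 50% in size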). The procedure, abridged:
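PGC/ERR reporter cell line, plated 6 h before compound addition, then exposed 18 h at 37 °C. Luciferase activity read by luminescence 30 min after One-Glo addition; decrease indicates antagonism.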

A short description of experiment [9]: qHTS assay to identify small molecule antagonists of the estrogen related receptor signaling pathway with the pleiotropic PPARgamma coactivator (PGC) cell viability counter screen (AID 1224822). The procedure, abridged: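 PGC/ERR cells were seeded at 2,000 cells/well, rested 6 h at 37 C/5% CO2, then given compounds in DMSO by pin tool and incubated 17.5 h at 37 C. Viability came from CellTiter-Fluor fluorescence after 30 min.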

A short description of experiment [10]: qHTS assay to identify small molecule agonists of the estrogen related receptor signaling pathway with the pleiotropic PPARgamma coactivator (PGC) (AID 1224823). The gist of the method: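 PGC/ERR reporter cells seeded 6 h, then exposed to compounds (23 nL in DMSO) for 18 h at 37 C. One-Glo luciferase luminescence read after 30 min at room temperature.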

As to `CC(=O)OC[C@H]1O[C@@](COC(C)=O)(O[C@H]2O[C@H](COC(C)=O)[C@@H](OC(C)=O)[C@H](OC(C)=O)[C@H]2OC(C)=O)[C@@H](OC(C)=O)[C@@H]1OC(C)=O`, the Potency result in experiment [1] and in experiment [2] was “inactive” in each case.
Consider `COc1ccc2cc3[n+](cc2c1OC)CCc1cc2c(cc1-3)OCO2`, for which the Potency result in experiment [1] and in experiment [2] was “inactive” throughout.
Turning to `COC(=O)OC`, the Potency result in experiment [1] is “inactive”.
In the case of `CC(O)CNCC(C)O` (stereo not given), the Potency result in [1] was “inactive”.
`CCCCCCCCCCCC(=O)N(C)CC(=O)O`: the Potency entry in experiment [1], in experiment [2] and in experiment [3] was “inactive” in each case.
Consider `N[C@@H](Cc1cc(I)c(Oc2ccc(O)c(I)c2)c(I)c1)C(=O)O`, for which, in [1], the Potency entry was “inactive”.
Take `Cc1nnc(NS(=O)(=O)c2ccc(N)cc2)s1`: the Potency entry in experiment [1] was “inactive”.
For `COc1c(Cl)ccc(Cl)c1C(=O)O`, the Potency result in experiment [1] and in experiment [2] was “inactive” throughout.
On to `CC(=O)OC(C)(C)C1CC=C(C)CC1` (stereo not given), for which the Potency result in experiment [1] and in [2] was “inactive” throughout.
For `COc1ccc([C@@H]2CC(=O)c3c(O)cc(O[C@@H]4O[C@H](CO[C@@H]5O[C@@H](C)[C@H](O)[C@@H](O)[C@H]5O)[C@@H](O)[C@H](O)[C@H]4O)cc3O2)cc1OC`, the Potency entry in [1], in experiment [2] and in experiment [3] was “inactive” throughout.
Turning to `OCC(CO)(CO)CO`, the Potency entry in experiment [1], in experiment [2] and in [3] was “inactive” each time.
Consider `Cc1ccccc1Cl`, for which the Potency entry in [1] is “inactive”.
Regarding `Oc1ccc(Cc2ccccc2O)cc1`, the Potency entry in experiment [1], in [2] and in experiment [3] was “inactive” in each case.
Take `NCCNCCNCCN`: the Potency entry in experiment [1], in [2] and in [3] was “inactive” throughout.
`CC(=O)Nc1ccc(CC(=O)O)cc1`: the Potency result in experiment [1] was “inactive”.
With `CC1(C)C(=O)N(Cl)C(=O)N1Cl`, the Potency result in experiment [1] is “inactive”.
Consider `CC1=CC(=O)CC(C)(C)C1`, for which the Potency result in experiment [1] and in experiment [3] was “inactive” each time. For the same compound, in experiment [2], the Potency was 4.99 µM (active) and inactive.
For `O=C(O)Cc1c[nH]c2ccccc12`, the Potency result in [1] was “inactive”.
Turning to `CC(C=O)Cc1ccc(C(C)(C)C)cc1` (stereo not given), the Potency entry in experiment [1], in experiment [2] and in experiment [3] was “inactive” in each case.
In the case of `N#CCC(=O)O`, the Potency result in experiment [1] and in experiment [2] was “inactive” in each case.
As to `COC(=O)/C=C\C(=O)OC`, the Potency entry in experiment [1], in experiment [2] and in experiment [3] was “inactive” each time.
Take `Cc1cc(C)c(O)c(C)c1`: the Potency result in [1], in experiment [2] and in experiment [3] was “inactive” each time.
As to `COCN(COC)c1nc(N(COC)COC)nc(N(COC)COC)n1`, the Potency result in experiment [1], in experiment [2] and in experiment [3] was “inactive” in each case.
Regarding `O=C(c1ccccc1)c1ccc(O)c(O)c1O`, the Potency result in experiment [1] and in experiment [2] was “inactive” each time.
Turning to `O=C(Cl)c1ccc(C(=O)Cl)cc1`, the Potency result in experiment [1] and in experiment [2] was “inactive” each time.
As to `CO[Si](CCCNCCN)(OC)OC`, the Potency result in experiment [1], in experiment [2] and in experiment [3] was “inactive” each time.
Take `O=[N+]([O-])c1cc(C(F)(F)F)ccc1Cl`: in [1], the Potency entry was “inactive”.
`CCCCCCCCCCCCCC(=O)O`: the Potency result in experiment [1] was “inactive”.
In the case of `CCOC(=O)c1ccc(O)cc1`, the Potency entry in experiment [1] and in [2] was “inactive” in each case.
For the compound `CN1CCCC1=O`, the Potency entry in [1] and in [2] was “inactive” in each case.
For `Cc1ccncc1`, the Potency entry in [1], in experiment [2] and in experiment [3] was “inactive” each time.
Regarding `OC[C@H]1O[C@@H](Oc2ccc(O)cc2)[C@H](O)[C@@H](O)[C@@H]1O`, the Potency result in [1] and in experiment [2] was “inactive” throughout.
For the compound `CCCCCC(C)=O`, the Potency result in experiment [1] and in experiment [2] was “inactive” each time.
`CCCCC(CC)COC(=O)c1ccc(C(=O)OCC(CC)CCCC)cc1` (stereo not given): the Potency entry in experiment [1], in experiment [2] and in experiment [3] was “inactive” in each case.
`CC(=O)OCc1ccc2c(c1)OCO2`: the Potency result in experiment [1] was “inactive”.
Regarding `C=C1C[C@]23C[C@@]1(O)CC[C@H]2[C@@]12C=C[C@H](O)[C@@](C)(C(=O)O1)[C@H]2[C@@H]3C(=O)O`, the Potency entry in experiment [1], in experiment [2] and in experiment [3] was “inactive” throughout.
As to `C=C(C)CC(C)(C)C`, the Potency result in experiment [1], in [2] and in experiment [3] was “inactive” throughout.
`C=CC(=O)NCOCCCC`: the Potency entry in experiment [1], in experiment [2] and in [3] was “inactive” each time.
In the case of `CC(=O)OC/C=C(\C)CCC=C(C)C`, the Potency entry in [1], in [2], in experiment [3] and in experiment [4] was “inactive” in each case.
Take `CC(C)=CCC/C(C)=C/C=O`: the Potency result in experiment [1], in experiment [2], in [3] and in [4] was “inactive” in each case.
Turning to `CCCCCCC(=O)O`, the Potency entry in experiment [1], in experiment [2], in experiment [3] and in [4] was “inactive” throughout.
In the case of `CC(=O)OCCC(C)C`, the Potency result in [1], in experiment [2], in experiment [3] and in [4] was “inactive” throughout.
Regarding `OB(O)O`, the Potency entry in [1], in experiment [2] and in experiment [4] was “inactive” in each case.
Consider `COc1cc(NC(=O)CC(C)=O)c(OC)cc1Cl`, for which the Potency result in [1], in [2], in [3] and in [4] was “inactive” throughout.
For `Nc1cccc(C(F)(F)F)c1`, the Potency entry in experiment [1], in experiment [2], in experiment [3] and in experiment [4] was “inactive” in each case.
With `Nc1cccc(N)n1`, the Potency entry in [1], in [2] and in experiment [4] was “inactive” in each case.
Turning to `C=C(CC(=O)O)C(=O)O`, the Potency result in [1], in [2] and in [4] was “inactive” throughout.
In the case of `COC(=O)CCCCC(=O)OC`, the Potency entry in experiment [1], in experiment [2] and in experiment [4] was “inactive” each time.
For the compound `Cc1ccc([N+](=O)[O-])cc1N`, the Potency result in [1], in experiment [2], in [3] and in experiment [4] was “inactive” each time.
Take `OCC(O)CS` (stereo not given): the Potency result in experiment [1], in experiment [2] and in experiment [4] was “inactive” each time.
As to `CC(=O)C(C)C`, the Potency result in experiment [1], in experiment [2], in experiment [3] and in experiment [4] was “inactive” throughout.
Regarding `C[Si](C)(C)N[Si](C)(C)C`, the Potency result in [1], in experiment [2], in experiment [3] and in experiment [4] was “inactive” each time.
With `CCCCCCCCO`, the Potency entry in experiment [1], in [2], in [3] and in experiment [4] was “inactive” throughout.
Consider `Cc1cccc(C)c1[N+](=O)[O-]`, for which the Potency result in experiment [1], in experiment [2] and in [4] was “inactive” each time.
On to `CN=C(NC#N)NCCSCc1nc[nH]c1C`, for which the Potency result in experiment [1], in [2], in [3], in experiment [6], in experiment [8] and in experiment [9] was “inactive” each time. Also, the Potency result in experiment [4] was “inactive”. Besides, the result in experiment [5], in experiment [7] and in [10] was inactive.
As for `Cc1cc(CC(=O)O)n(C)c1C(=O)c1ccc(Cl)cc1`, the Potency result in experiment [1], in experiment [2], in experiment [3] and in experiment [4] was “inactive” throughout.
As for `CS(=O)(=O)c1ccc(Cl)cc1`, the Potency result in experiment [1], in [2], in [3] and in experiment [4] was “inactive” in each case.
`Cc1ccc(C(C)C)cc1`: the Potency entry in experiment [1], in [2] and in experiment [4] was “inactive” each time.

Source of the values: PubChem BioAssay (Tox21).
